Measured values taken from PubChem BioAssay (NCI).
The panel holds about 79,000 compounds, 15% with a hit somewhere; the sample as a whole holds those more often. A number with no mark means an inactive call. Activity calls are given as the source filed them. Cut-off read from the data, not from the text of the source: active = growth inhibition above about 70%; inactive = the rest.

Columns and labels:
[1] = NCI Yeast Anticancer Drug Screen. Data for the rad50 strain (AID 155);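 note: 0% = growth of vehicle-only cultures of the same strain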; settings: S. cerevisiae rad50 strain growth inhibition, hits give high values
Summary of the method: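 Genetically altered yeast (DNA repair pathway); compound treatment; growth inhibition vs vehicle ctrl.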

[2] = NCI Yeast Anticancer Drug Screen. Data for the mec2-1 strain (AID 157); settings: S. cerevisiae mec2-1 strain, hits give high values
Summary of the method: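 Each compound was tested on mec2-1 yeast, a strain altered in DNA damage repair or cell cycle control. Growth inhibition is reported relative to vehicle.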

[3] = NCI Yeast Anticancer Drug Screen. Data for the sgs1 mgt1 strain (AID 161);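 note: 0% = growth of cultures given vehicle only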; settings: S. cerevisiae sgs1 mgt1 strain, hits give high values
Summary of the method: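 Test agents were incubated with a DNA-repair-mutant yeast strain. Growth was then read and compared against vehicle-treated controls.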

[4] = NCI Yeast Anticancer Drug Screen. Data for the cln2 rad14 strain (AID 165);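 note: 0% = growth equal to vehicle treated cultures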; settings: S. cerevisiae cln2 rad14 strain, hits give high values
Summary of the method: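 Test compounds were added to cln2 rad14 yeast cultures; inhibition of growth was then determined by comparison with vehicle treatment.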

[5] = NCI Yeast Anticancer Drug Screen. Data for the bub3 strain (AID 167); settings: S. cerevisiae bub3 mutant strain, hits give high values
Summary of the method: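 Yeast carrying a defined mutation is treated with each compound, and growth is compared with that of vehicle-exposed cells to give inhibition.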

[6] = NCI Yeast Anticancer Drug Screen. Data for the mlh1 rad18 strain (AID 175); settings: S. cerevisiae mlh1 rad18 strain growth inhibition, hits give high values
Summary of the method: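 Inhibition values reflect reduced growth of mutant yeast versus vehicle-treated controls following compound exposure; the mutations affect DNA damage repair.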

[7] = at 5.0 µM (retest, dose inferred, filed as 0.5)
[8] = at 50.0 µM (retest, dose inferred, filed as 5.0)

| Compound | growth inhibition [1, 7] | growth inhibition [1, 8] | growth inhibition ([1]; at 50.0 µM) | growth inhibition [2, 7] | growth inhibition [2, 8] | growth inhibition ([2]; at 50.0 µM) | growth inhibition [3, 7] | growth inhibition [3, 8] | growth inhibition ([3]; at 50.0 µM) | growth inhibition [4, 7] | growth inhibition [4, 8] | growth inhibition ([4]; at 50.0 µM) | growth inhibition [5, 7] | growth inhibition [5, 8] | growth inhibition ([5]; at 50.0 µM) | growth inhibition [6, 7] | growth inhibition [6, 8] | growth inhibition ([6]; at 50.0 µM) |
| --- | --- | --- | --- | --- | --- | --- | --- | --- | --- | --- | --- | --- | --- | --- | --- | --- | --- | --- |
| COc1ccc(N=Cc2ccccc2O)cc1 | -9% | -57% | 8.1% | 0% | -33% | -8% | -8% | -36% | 2.65% | -4% | -24% | 40.9% | -27% | -118% | -5.25% | -7% | -45% | -26.1% |
| Nc1ccc(C(=O)N/N=C\c2cccc3ccccc23)cc1 | 0% | -2% | 61.8% | -3% | 13% | 60.6% | 0% | 0% | 88.9% (active) | -4% | 3% | 34.4% | 6% | 22% | 50.8% | -1% | 21% | 89.3% (active) |
| Cc1nc2ccc3c(ccc4nc(C)c(N=Nc5ccc(C(=N)N)cc5)c(O)c43)c2c(O)c1N=Nc1ccc(C(=N)N)cc1 | 5% | 89% (active) | 93.8% (active) | 0% | 95% (active) | 95.6% (active) | -1% | 70% (active) | 85.2% (active) | -4% | 81% (active) | 87% (active) | -6% | 58% | 93.3% (active) | 2% | 77% (active) | 90.7% (active) |
| CCCCCN(C(=O)CCl)c1ccccc1 | 2% | 36% | 55.7% | -3% | 14% | 35.2% | -1% | 19% | 53.7% | 3% | 5% | 13.8% | -4% | 6% | 50.5% | -2% | 24% | 67.6% |
| CC1(c2ccccc2)Nc2ccccc2C1=Nc1ccccc1 (stereo not given) | -1% | 34% | 93.5% (active) | -4% | 30% | 97.7% (active) | -3% | 54% | 96.3% (active) | -8% | 75% (active) | 97.2% (active) | -7% | 77% (active) | 95.8% (active) | -2% | 86% (active) | 97.3% (active) |
| C1CCC(C2=NC3CCCCC3SC2)CC1 (stereo not given) | 5% | 98% (active) | 92.2% (active) | -16% | 99% (active) | 93.5% (active) | 5% | 86% (active) | 93.9% (active) | 10% | 96% (active) | 90.1% (active) | 6% | 98% (active) | 92.1% (active) | -20% | 98% (active) | 91.2% (active) |
| O=[N+]([O-])c1ccc(-c2ccc(-c3csc(Nc4ccccc4)n3)o2)cc1 | 42% | 96% (active) | 93.2% (active) | 96% (active) | 98% (active) | 93.4% (active) | 44% | 97% (active) | 92.6% (active) | 63% | 97% (active) | 90.8% (active) | 97% (active) | 98% (active) | 93% (active) | 98% (active) | 97% (active) | 90.5% (active) |
| O=C(O)c1c(Cl)c(Cl)c(Cl)c(Cl)c1-c1c2ccc(=O)cc-2oc2cc(O)ccc12 | 54% | 97% (active) | 86.7% (active) | 45% | 99% (active) | 92% (active) | 61% | 99% (active) | 90.5% (active) | 57% | 98% (active) | 91.2% (active) | 57% | 99% (active) | 90.1% (active) | 67% | 98% (active) | 86.2% (active) |
| CCC(c1ccc(Cl)cc1)C(C#N)c1ccc(Cl)cc1 (stereo not given) | 10% | 55% | 84.3% (active) | -1% | 33% | 61.5% | -3% | 46% | 68.1% | -8% | 12% | 11.4% | 6% | 44% | 41.8% | 2% | 52% | 76.4% (active) |
| O=C1c2ccccc2C(=O)c2c(NCCNCCO)ccc(O)c21 | 37% | 93% (active) | 85% (active) | 19% | 94% (active) | 84.7% (active) | 51% | 91% (active) | 86.5% (active) | 53% | 60% | 49.7% | 44% | 86% (active) | 85.3% (active) | 24% | 88% (active) | 85.8% (active) |
